A selection: hits, their analogues and other compounds. The true share with any hit is near 4.3%.
NR3A LBD binder – modulates the human NR3A ligand-binding domain | NR3A LBD differential scanning fluorimetry, Tm shift; 0% = protein alone, 100% = glycine-bound protein | 2.5% of 340,000 active | Tm shift relative to glycine control, % at 25 µM;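 active = melting temperature shift of at least 10% of the positive control shift, at one fixed dose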
dFosB act – activators of mouse delta FosB homodimer; P13346; purified delta FosB, TAMRA-CDK5 oligo fluorescence polarization; percent of positive-control signal above neutral wells; activation, % at 25 µM; 0.99% of 340,000 active; AID 493131;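 active = mean activation above about 17%, with every replicate also reaching it, limit read from the data, passing the limit was not always enough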
Target sequence (P13346 whole entry, looked up): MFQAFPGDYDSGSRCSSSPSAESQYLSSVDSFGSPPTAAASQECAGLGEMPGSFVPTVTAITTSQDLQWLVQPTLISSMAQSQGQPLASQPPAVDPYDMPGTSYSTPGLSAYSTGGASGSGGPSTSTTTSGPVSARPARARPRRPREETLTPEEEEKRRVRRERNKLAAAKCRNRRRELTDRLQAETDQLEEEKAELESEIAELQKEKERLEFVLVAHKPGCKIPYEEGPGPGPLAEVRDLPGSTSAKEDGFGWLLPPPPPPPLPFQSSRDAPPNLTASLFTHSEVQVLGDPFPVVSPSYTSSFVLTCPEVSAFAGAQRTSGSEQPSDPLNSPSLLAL
UBC13 inh – inhibitors of human UBC13 polyubiquitin chain formation; inhibition, % at 20 µM; TR-FRET; P61088; 0.47% of 330,000 active; in the data active = inhibition above about 45%, passing the limit was not always enough
Target sequence (P61088 whole entry, looked up): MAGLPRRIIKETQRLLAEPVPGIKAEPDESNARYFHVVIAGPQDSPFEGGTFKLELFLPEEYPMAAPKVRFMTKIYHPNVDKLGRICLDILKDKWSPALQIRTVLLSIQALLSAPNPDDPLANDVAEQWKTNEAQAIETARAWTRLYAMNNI
NALP1 inh – inhibitors of NALP1 inflammasome in yeast | S. cerevisiae NALP1/ASC/caspase-1 growth, X-gal OD620, 72 h | inhibition, % at 10 µM | 0.61% of 280,000 active; in the data active = inhibition mostly above about 24%, no sharp cut-off; inactive = mostly below about 32%
CR mimetic SO – caloric restriction mimetics inhibiting age-related superoxide in yeast. S. cerevisiae aged cells, superoxide DHE fluorescence; hits give low values. superoxide response (% of plate mean), % at 10 µM. 0.18% of 330,000 active;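 active = superoxide response under a set limit, about three screen SD below normal, cut at about 65% in these data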;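 also: yeast aged for seven days with compound at 30 °C before DHE staining; 100% = average MFI of all compound-treated wells on the plate with controls excluded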
CR mimetic CP – confirmation of caloric restriction mimetics inhibiting yeast age-related superoxide; shares compounds with CR mimetic SO; S. cerevisiae aging, superoxide DHE fluorescence; hits give low values; superoxide response (% of plate), % at 10 µM; 1% of 850 active;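 active = superoxide signal below 65% of the plate average of sample wells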;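 also: cells aged with compound for 7 days at 30 degrees C before staining; 100% equals mean DHE fluorescence of all compound wells on the plate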
DHE fluor count – DHE fluorescence interference, counter-screen artifact; shares compounds with CR mimetic SO; S. cerevisiae BY4741, flow cytometry; hits give low values; fluorescence response, % at 10 µM; 850 tested, under 10 active; AID 435000;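 active = fluorescence response below 15%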;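 also: percent of the mean fluorescence averaged over all compound wells on the plate; lower means stronger quenching of DHE signal or ROS scavenging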
An asterisk follows results filed as active; nt = no result shown.

SMILES	NR3A LBD binder	dFosB act	UBC13 inh	NALP1 inh	CR mimetic SO	CR mimetic CP	DHE fluor count
COC(=O)CSc1nnc(-c2ccc(OC)c(OC)c2)o1	0	-6	1	-6	95	113	102
C#Cc1cccc(-n2nnc(C(=O)OC)c2-c2ccccc2)c1	0	-10	1	17	52*	96	94
CC(C)(C)c1ccc(-n2ncc3c2CCCC3NC(=O)c2csnn2)cc1 (configuration not stated)	0	-1	-2	-30	58*	101	104
O=C(/C=C/c1cccs1)NC(=S)NNC(=O)Cc1cccs1	-1	-6	-13	-56	39*	73	97
COc1ccc(CCC(=O)NCCOc2ccc(C)cc2)cc1	0	-4	-2	20	39*	95	91
Cc1ccc(C)c(NC(=O)CSc2nnc(-c3ccccc3C)o2)c1	0	13	9	16	90	nt	nt
CCOc1cc(C)nc(N2CCC(C(=O)NC3CC3)CC2)n1	1	3	nt	nt	nt	nt	nt
CC(C)(C)c1ccc(/C=N/OCC(=O)NCc2ccc(F)cc2)cc1	-7	0	-5	15	62*	101	91
CCCOC(=O)CSc1nnc(-c2ccc(Cl)cc2Cl)o1	0	-4	-6	8	99	101	88
O=C(Nc1cccc(Cl)c1)Nc1ccc2nccnc2c1	35*	-19	3	6	60*	86	94
COc1ccc(C)cc1NC(=O)CN1CCN(c2ccccn2)CC1	-2	-12	6	-10	103	107	93
C=CCN=C1S/C(=C/c2ccc([N+](=O)[O-])cc2)C(=O)N1CC=C	0	-6	2	-9	60*	77	89
COc1ccc(CCn2c(C)ccc2C)cc1OC	nt	nt	-19	7	97	nt	nt
O=c1c2[nH]c3ccccc3c2ncn1CCCn1ccnc1	-1	2	-3	9	100	nt	nt
CCOc1ccc(S(=O)(=O)N2CCCC2)cc1	13*	2	1	12	112	110	109
O=C(CSc1ncnc2sc3c(c12)CCC3)NCC1CCCO1 (configuration not stated)	5	0	6	9	105	nt	nt
CC1CCN(CCC(=O)Nc2ccc3c(c2)OCCO3)CC1	nt	nt	6	7	63*	117	110
CC(C)=NNc1nc2sc3c(c2c(=O)[nH]1)CC(C)(C)OC3	0	0	-5	2	50*	95	92
CCCOc1ccc(C(=O)NNC(=S)NC(=O)c2ccccc2)cc1	1	-1	-22	-3	161	nt	nt
CCOC(=O)c1c(NC(=O)CSc2nnnn2-c2ccccc2)sc2c1CC(C)(C)NC2(C)C	-1	5	13	27	62*	106	106
CC(=O)C1=C(C)OC(N)=C(C#N)C1c1cccc2ccccc12 (configuration not stated)	2	-5	-1	-5	94	nt	nt
CCCn1c(=O)c(C(=O)NNC(=O)c2ccc(Cl)cc2Cl)c(O)c2ccccc21	-5	-5	-9	8	60*	107	105
Cn1c2ccccc2c(=O)c2c(=O)n(C3CCCCC3)c(-c3cccs3)nc21	-5	-51	40	10	65*	110	98
O=C(CCC(=O)c1ccc(Cl)s1)Nc1ncccc1O	0	-1	5	nt	144	nt	nt
Cc1cccc(NC(=O)c2nc[nH]c2C(=O)N[C@@H](CC(C)C)C(=O)OCc2ccccc2)c1	-2	-11	-4	nt	63*	91	94
SMILES	NR3A LBD binder	dFosB act	UBC13 inh	NALP1 inh	CR mimetic SO	CR mimetic CP	DHE fluor count
COc1cc(/C=C2\CC(C(C)(C)C)C/C(=C\c3cc(OC)c(OC)c(OC)c3)C2=O)cc(OC)c1OC (configuration not stated)	0	-16	-4	32	57*	95	91
COc1ccc(/C(C#N)=C/c2ccccn2)cc1	0	-11	-1	17	58*	122	109
CCOc1ccc(NS(=O)(=O)c2ccc(N)cc2)cc1	1	-2	4	0	101	98	90
Cc1cc(-c2nnc(SCC(=O)Nc3ccccc3)n2C)no1	-2	-5	-7	-6	58*	104	115
Cc1ccc(C)c(NC(=O)CN(C)C(=O)c2oc3c(Cl)cccc3c2C)c1	nt	-2	6	nt	65*	105	105
Cc1cccn2c(=O)c3cc(C(=O)NCc4ccco4)c(=N)n(C(C)C)c3nc12	0	-2	-13	25	64*	100	113
CCCCCN(C(=O)CCC(=O)OCc1ccccc1Cl)c1c(N)n(CCCC)c(=O)[nH]c1=O	-2	-2	-7	8	60*	105	97
COCCNC(=O)C(c1ccc(C)cc1)N(Cc1ccccc1)C(=O)CCC(=O)Nc1ccccn1 (configuration not stated)	0	-10	-4	-1	109	nt	nt
Cc1ccc2cc(NC(=O)Cc3ccccc3)ccc2n1	2	-5	2	-12	63*	104	104
COc1cc(/C=C(\C#N)C(=O)NC(C)C)cc(Cl)c1O	-1	-2	-12	-8	96	106	92
COc1ccc(/C=N/NC(=O)CN(Cc2ccccc2)S(=O)(=O)c2ccc3c(c2)OCCO3)cc1	-12	-6	6	18	97	nt	nt
COc1ccc(OC)c(S(=O)(=O)N2CCC3(CC2)CC(=O)c2ccccc2O3)c1	1	-6	-6	nt	93	nt	nt
NC(=O)c1nsc(C(=O)N(c2cccc(F)c2)C(C(=O)NCC2CCCO2)c2ccc3ncccc3c2)c1N (configuration not stated)	-2	-2	33	-9	97	nt	nt
Cc1ccc(/C=N/NC(=O)c2nnn(-c3nonc3N)c2CNc2ccccc2)cc1	35*	9	-7	34	65*	122	107
CC(C)OC(=O)c1ccc(N)cc1	1	-9	-2	-4	109	nt	nt
COC(=O)c1ccccc1NC(=O)CN1CCN(c2ccccn2)CC1	-1	-5	5	2	105	99	93
C#CCSc1nnc(-c2cccc3ccccc23)o1	0	-16	8	nt	95	nt	nt
CC(=O)[C@@]1(O)CCC2C3CC[C@H]4C[C@@H](O)CC[C@]4(C)C3CC[C@@]21C (some centres not stated)	-1	-2	7	nt	105	104	103
O=C(Cn1c(O)c(/C=C2\C=Nc3ccccc32)sc1=O)N1CCOCC1	-2	-1	-7	12	109	nt	nt
CN(c1ccccc1)S(=O)(=O)c1cc(C(=O)NCCCn2ccnc2)ccc1Cl	-1	0	21	nt	101	nt	nt

Bioassay records from PubChem BioAssay.
